Measurements as given in PubChem BioAssay (NCI).
This is part of a sample that, as a whole, favours compounds with a hit. Of some 79,000 tested, about 15% had one in any assay. Unmarked numbers belong to inactive results. Active and inactive are the calls of the source. Rule as the data show it: active = growth inhibition above about 70%; inactive = the rest.

Experiments:
[1] = NCI Yeast Anticancer Drug Screen. Data for the rad50 strain (AID 155);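 also: 0% = growth of vehicle-only cultures of the same strain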; details: S. cerevisiae rad50 strain growth inhibition; at 50.0 µM; hits give high values
Summary of the method: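 Cells are treated with compound, grown, and their growth is then scored against vehicle-only cultures of the same repair-deficient yeast strain.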

[2] = NCI Yeast Anticancer Drug Screen. Data for the mec2-1 strain (AID 157); details: S. cerevisiae mec2-1 strain, at 50.0 µM, hits give high values
Summary of the method: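 Compounds were applied to mec2-1 yeast cells. Their growth was then compared with that of vehicle-treated cultures to give growth inhibition.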

[3] = NCI Yeast Anticancer Drug Screen. Data for the sgs1 mgt1 strain (AID 161);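 also: 0% = growth of cultures given vehicle only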; details: S. cerevisiae sgs1 mgt1 strain, at 50.0 µM, hits give high values
Summary of the method: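 This yeast growth screen uses a strain with defined DNA-repair lesions; compound-treated growth is compared with vehicle-treated growth.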

[4] = NCI Yeast Anticancer Drug Screen. Data for the cln2 rad14 strain (AID 165);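 also: 0% = growth equal to vehicle treated cultures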; details: S. cerevisiae cln2 rad14 strain, at 50.0 µM, hits give high values
Summary of the method: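 Strain: cln2 rad14 yeast, altered in cell cycle control and DNA damage repair. Read-out: growth inhibition vs vehicle.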

[5] = NCI Yeast Anticancer Drug Screen. Data for the bub3 strain (AID 167); details: S. cerevisiae bub3 mutant strain, at 50.0 µM, hits give high values
Summary of the method: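 Part of a panel of yeast mutants defective in DNA damage repair or cell cycle regulation. Each strain is grown with compound, and inhibition is calculated relative to solvent-treated cultures.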

[6] = NCI Yeast Anticancer Drug Screen. Data for the mlh1 rad18 strain (AID 175); details: S. cerevisiae mlh1 rad18 strain growth inhibition; at 50.0 µM; hits give high values
Summary of the method: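 A repair-deficient yeast strain is exposed to test compound, and growth is scored relative to vehicle-treated controls.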

| Structure (SMILES) | growth inhibition [1] | growth inhibition [2] | growth inhibition [3] | growth inhibition [4] | growth inhibition [5] | growth inhibition [6] |
| --- | --- | --- | --- | --- | --- | --- |
| NC(CSSCC(N)Cc1ccccc1)Cc1ccccc1 (configuration not stated) | -4.25% | -9.45% | -9.2% | 14.8% | -27.5% | 25.9% |
| COC(=O)Cc1c(C(=O)OC)c(O)cc(O)c1C(=O)OC | 5.85% | 5.25% | -10.2% | -14.4% | 12.3% | -5.85% |
| Cn1nnc(CC[N+]2(C)CCOCC2)n1 | -3.35% | 3.45% | -3.35% | -24.5% | 6.05% | 3.9% |
| O=C(O)c1ccccn1 | -37.6% | -3% | 33.8% | -6.1% | -3.85% | 30% |
| COc1nc(N)c2[nH]cnc2n1 | 0.95% | 21.4% | 2.05% | 21.4% | 5.15% | 3.4% |
| CCCCCCCSCC(O)COC(c1ccccc1)(c1ccccc1)c1ccccc1 (configuration not stated) | -17.5% | -28.6% | -29.6% | -20% | -21.5% | -20.6% |
| O=Nc1ccc(O)c2ncccc12 | 7.15% | -9.45% | 15.7% | -26.6% | 1.5% | 31% |
| COC(=O)c1ccccc1C1CN=NC12Cc1c(C)ccc(C)c1C2=O (configuration not stated) | 9.5% | 7% | 16.9% | 14.2% | 3.55% | 29.9% |
| O=S(=O)(O)c1ccc(Nc2ccnc3cc(Cl)ccc23)cc1 | -21.4% | -32.1% | -39.8% | -3.9% | -29.1% | -10% |
| CC(=O)OC/C=C/CN(C)C | 9.3% | 4.6% | -7.25% | 7.8% | -6.2% | 16.5% |
| O=C(NC(COC(=O)c1ccccc1)COC(=O)c1ccccc1)c1ccccc1 | 29.5% | 7.85% | 12.8% | 12.8% | -1.1% | 9.95% |
| O=C(OCc1ccccc1)N(CCCCN(CCCNC(=O)C(F)(F)F)C(=O)OCc1ccccc1)CCCNC(=O)C(F)(F)F | -14.8% | -9.7% | 21.4% | 20.4% | 21.8% | -33.8% |
| CC(C)(C)c1ccc(O)c(C(c2cc(C(C)(C)C)ccc2O)c2cc(C(C)(C)C)ccc2O)c1 | 97.2% (active) | 98.7% (active) | 98% (active) | 97.6% (active) | 96.5% (active) | 96.8% (active) |
| CS(=O)(=O)OC1C(OCc2ccccc2)OC(CO)C(O)C1O (configuration not stated) | -6.1% | 2.15% | -10.1% | -55.6% | -1.6% | 0.55% |
| COc1ccc(NC(=O)c2c(Br)c(Br)c(Br)c(Br)c2C(=O)O)c(Cl)c1 | 92.5% (active) | 88.7% (active) | 92% (active) | 83.5% (active) | 90.3% (active) | 95.2% (active) |
| CCN(CC)CC(C)=O | -31% | -58.3% | -82.5% | 14.8% | -11.9% | -6.1% |
| COC(=O)c1c2c(cc3c1CC1(C3)Cc3ccc4c(c3C1=O)CCC4)CCC2 (configuration not stated) | 12.5% | 14.4% | -7.35% | -13.8% | -21.1% | -86% |
| CCCCCCCCCC1CC(=O)OC23CCCC(=O)C12O3 (configuration not stated) | -10.8% | -32% | 9.2% | 15.8% | -8% | -17.6% |
| Nc1ccccc1C(=O)CC1OC(=O)c2ccccc21 (configuration not stated) | 19.6% | 12.1% | 7.35% | 4% | 7.8% | -13.7% |

| Structure (SMILES) | growth inhibition [1] | growth inhibition [2] | growth inhibition [3] | growth inhibition [4] | growth inhibition [5] | growth inhibition [6] |
| --- | --- | --- | --- | --- | --- | --- |
| Cc1cc(O)c(/C=N/C(=S)Nc2ccccc2)c(=O)o1 | -20.4% | -48.8% | -24.1% | -8.65% | -48.2% | -39% |
| CCOC(=O)C(N=Nc1ccc(S(N)(=O)=O)cc1)C(C)=O (configuration not stated) | -0.9% | -15.1% | -12.7% | -4.25% | -13.2% | 16.1% |
| CCCCCCCC(=O)OCC1OC(n2cc(F)c(=O)[nH]c2=O)C(NC(=O)OCc2ccccc2)C(O)C1O (configuration not stated) | -15.1% | -13.8% | -66.8% | -7.1% | -12.4% | -17.6% |
| COc1cc2c(c(OC)c1OC)-c1ccc(S(=O)(=O)Cc3ccccc3)c(=O)cc1C(NC(C)=O)CC2 (configuration not stated) | 34.5% | 16.2% | 9.8% | -2.3% | 1.25% | 21.8% |
| CC([C@H](c1ccccc1)C1CCC(C(N)=O)(N2CCOCC2)C1)[N+](=O)[O-] (some centres not stated) | 5.8% | 7.9% | 12.3% | 39.1% | 4.45% | 9.85% |
| CC(C)CC(=O)Cc1ccccc1 | 18.8% | 14.7% | 19.2% | -52.7% | -2.2% | -0.2% |
| CC(Br)CNC(=O)c1ccc([N+](=O)[O-])cc1 (configuration not stated) | -0.65% | 17.3% | 3.6% | -4.35% | 9.75% | 13.3% |
| CSc1ccc(C)c(/C=N/Nc2ccc([N+](=O)[O-])cc2[N+](=O)[O-])c1 | 7.05% | 26.9% | 18.4% | -13.6% | 0.5% | 3.25% |
| O=c1cc([N+](=O)[O-])c2c([nH]1)CCC2 | -5.3% | 1.3% | 12.8% | -27.8% | -6.15% | -0.5% |
| CCOP(=O)(OCC)OC1CC(n2cc(C)c(=O)n(C)c2=O)OC1CO[Si](C)(C)C(C)(C)C (configuration not stated) | 19.1% | 1.5% | 25.9% | 17.6% | 20.9% | -12.7% |
| O=P1(c2ccccc2)C(c2ccccc2)=CC=C1c1ccccc1 | 23.4% | 9.8% | 18.1% | 6.6% | 12.3% | 31.2% |
| CCOC(=O)/C(O)=C\c1cc(Br)c(OC)cc1[N+](=O)[O-] | 54.6% | 49.7% | 58.4% | 9.6% | 30.8% | 64% |
| CN(C)P(=O)(Nc1ccc(Cl)cc1)Nc1ccc(Cl)cc1 | 11.7% | -1.9% | 2.1% | 3.9% | 12.7% | 7.5% |
| COC(=O)c1ccccc1NC(=O)Nc1ccc(F)c([N+](=O)[O-])c1 | 3.75% | 22.9% | 3.15% | 0.85% | 11.6% | -10.9% |
| O=C(Oc1c(Cl)c(Cl)c(Cl)c(Cl)c1Cl)Oc1c(Cl)c(Cl)c(Cl)c(Cl)c1Cl | -13.7% | -8.25% | 19.1% | -15.1% | 12.8% | 3.4% |
| CC(=O)N(c1ccccc1)c1ccccc1 | 12.8% | 13.2% | 2.6% | 6.05% | -0.2% | 4.1% |
| Cc1ccc(S(=O)(=O)Oc2ccccc2NS(=O)(=O)c2ccccc2)cc1 | 68.2% | 53.2% | 76.5% (active) | 52.1% | 13.5% | 48.1% |
| COC(=O)[C@H](Cc1c[nH]c2ccccc12)NP(=O)(OCCC#N)OCC1OC(n2cc(C)c(=O)[nH]c2=O)CC1N=[N+]=[N-] (some centres not stated) | -13.6% | -33.1% | -23.4% | -13.3% | -30.8% | -65% |
